# Measurements reported in PubChem BioAssay (NCI).
# This is part of a sample that, as a whole, favours compounds with a hit. Of some 79,000 tested, about 15% had one in any assay. A number with no mark means an inactive call. Rule as the data show it: active = growth inhibition above about 70%; inactive = the rest.
# Test: NCI Yeast Anticancer Drug Screen. Data for the cln2 rad14 strain (AID 165);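 also: 0% = growth equal to vehicle treated cultures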
# Settings: S. cerevisiae cln2 rad14 strain, at 50.0 µM, active compounds read high
# Summary of the method: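 cln2 rad14 yeast strain; compound exposure; growth inhibition read vs vehicle controls.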
row,Structure (SMILES),growth inhibition
1,N#CC(C#N)=Cc1ccc(F)cc1,-15.7%
2,C[N+](C)(C)CC1CCCC(C[N+](C)(C)C)C1=NO (stereo not drawn),19.7%
3,CC(C)=CC1CC(=[N+]=[N-])C(=O)C1(C)C (stereo not drawn),16.9%
4,CC(C)NCCc1c[nH]c2ccccc12,-60%
5,CC(C)OP(=O)(NC(=S)c1ccccc1)OC(C)C,11.4%
6,CC(Br)C(N)=O (stereo not drawn),-20.4%
7,C=CCN1CC2CN=NC2(C#N)C1 (stereo not drawn),-22.3%
8,C1CC[N+]2=C(C1)OCCC2,-17.2%
9,CN(C)CCNc1nc2c(no[n+]2[O-])c2ccccc12,-12.8%
10,Cc1cc(N)ccc1N,4.25%

# Test: NCI Yeast Anticancer Drug Screen. Data for the bub3 strain (AID 167)
# Settings: S. cerevisiae bub3 mutant strain, at 50.0 µM, active compounds read high
# Summary of the method: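 Yeast carrying a defined mutation is treated with each compound, and growth is compared with that of vehicle-exposed cells to give inhibition.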
row,Structure (SMILES),growth inhibition
1,N#CC(C#N)=Cc1ccc(F)cc1,16.1%
2,C[N+](C)(C)CC1CCCC(C[N+](C)(C)C)C1=NO (stereo not drawn),-1.5%
3,CC(C)=CC1CC(=[N+]=[N-])C(=O)C1(C)C (stereo not drawn),4.05%
4,CC(C)NCCc1c[nH]c2ccccc12,13.3%
5,CC(C)OP(=O)(NC(=S)c1ccccc1)OC(C)C,13.8%
6,CC(Br)C(N)=O (stereo not drawn),-4.9%
7,C=CCN1CC2CN=NC2(C#N)C1 (stereo not drawn),6.7%
8,C1CC[N+]2=C(C1)OCCC2,-1.9%
9,CN(C)CCNc1nc2c(no[n+]2[O-])c2ccccc12,3.35%
10,Cc1cc(N)ccc1N,-6%

# Test: NCI Yeast Anticancer Drug Screen. Data for the mlh1 rad18 strain (AID 175)
# Settings: S. cerevisiae mlh1 rad18 strain growth inhibition; at 50.0 µM; active compounds read high
# Summary of the method: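 Yeast w/ defined DNA-repair lesions; compound exposure; growth vs vehicle controls → % inhibition.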
row,Structure (SMILES),growth inhibition
1,CCOC(=O)c1ccc2nc(-c3ccc(S(=O)(=O)F)cc3)cc(Cl)c2c1,23.5%
2,CN1CCN(c2ccc(Cl)cc2)CC1,0.7%
3,CCCOP(=O)(CCl)OCCC,8.25%
4,CC(Cc1ccccc1)N(C)CC1C(=O)C2CCC1C2 (stereo not drawn),6.25%
5,Cc1ccc(-n2c(=S)[nH]c3ccccc3c2=O)cc1F,-18.1%
6,N#CC(C#N)=Cc1ccc(F)cc1,-15.5%
7,C[N+](C)(C)CC1CCCC(C[N+](C)(C)C)C1=NO (stereo not drawn),20.6%
8,COc1ccccc1NC1=NCCS1,15.4%
9,COc1ccc(-n2c(=S)[nH]c3ccccc3c2=O)cc1,4.8%
10,Clc1cccc(NC2=NCCS2)c1,-40.8%
11,O=C1C(Cl)=C(Cl)C1(Cl)Cl,-2.65%
12,CC(C)=CC1CC(=[N+]=[N-])C(=O)C1(C)C (stereo not drawn),28.6%
13,CN1C2c3ccccc3C3C4c5ccccc5C(C31)C(C2[N+](=O)[O-])N4C (stereo not drawn),-13.5%
14,CNCCc1ccc(O)c(O)c1,-6.15%
15,NC(=O)NNc1ccc([N+](=O)[O-])cc1[N+](=O)[O-],14.8%
16,CC1NCCc2cc(O)c(O)cc21 (stereo not drawn),40%
17,COc1cccc(N=C(N)N[N+](=O)[O-])c1,-7.25%
18,C[N+]1([O-])C2CCC1CC(OC(=O)C(O)c1ccccc1)C2 (stereo not drawn),3.4%
19,CC(C)NCCc1c[nH]c2ccccc12,1.65%

row,Structure (SMILES),growth inhibition
1,O=C(CBr)OCCCS(=O)(=O)O,-33.8%
2,CC(Br)C(N)=O (stereo not drawn),-13.8%
3,O=C(/C=C/c1ccccc1)NCCc1cnc[nH]1,16.4%
4,C1CC[N+]2=C(C1)OCCC2,4.25%
5,c1ccc2c(c1)O[As](O[As]1Oc3ccccc3O1)O2,10.2%
6,O=C(CBr)OCS(=O)(=O)O,-6.2%
7,NC(=NC1CCCCCCCCCCC1)N[N+](=O)[O-],12.3%
8,O=C(CCN1CC=C(c2ccccc2)CC1)NCc1ccccc1,8.55%
9,COc1ccc(C(=O)OC2CC3CCC(C2)N3)cc1OC (stereo not drawn),22.8%
10,Cc1ccc(-n2c(=S)[nH]c3ccccc3c2=O)cc1,-20.9%
11,O=c1c2ccccc2[nH]c(=S)n1-c1cccc(Cl)c1,27.4%
12,Brc1ccc(C[N+]23CCN(CC2)CC3)cc1,-16%
13,Cc1ccc(-c2cc(Cl)c3cc(S(=O)(=O)F)ccc3n2)cc1,-9.1%
14,C/C=C1\CN2CCC1CC2C(O)c1ccnc2ccc(O)cc12 (stereo not drawn),32.2%
15,Cc1cccc(-c2cc(Cl)c3cc(S(=O)(=O)F)ccc3n2)c1,-33.4%
16,CSC(=S)NNC(=O)c1cccc(S(=O)(=O)F)c1,50.7%
17,O=c1c2ccc(Cl)cc2[nH]c(=S)n1-c1ccc(Cl)cc1,11%
18,CN(C)CCNc1nc2c(no[n+]2[O-])c2ccccc12,-19.9%
19,Cc1cc(N)ccc1N,-2.9%
